# Data: the supplement of paper PMC11417369
# Over roughly 25,000 sequences, “ln(normalized median fluorescence intensity)” has its median near 6.7; the highest 2% begin near 10. Many of the other results were omitted from the sample, so the highest values are more common in it than they were.
# Test system: PfHDP1 homeodomain (GST-tagged)
# Experiment: gcPBM binding intensity (ln(normalized median fluorescence intensity)); higher = stronger DNA binding
# Method in brief: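 For binding intensity, the highest Masliner-normalised natural-log median intensity across replicate spots of either probe orientation was taken. Protein bound to the array was stained with Alexa488 anti-GST antibody and scanned at 488 nm. The protein, GST-tagged P. falciparum DNA-binding domains from E. coli at about 25 μg on average, had been applied for 1 h to an Agilent 4 × 180k array of primer-extended double-stranded 36-bp intergenic genomic probes and negative controls.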
row,Sequence,gcPBM binding intensity (ln)
1,ATATATATATATGTACACATATATGTGTTTGTTTTT [GTGCAC_negctrl_site5],8.99
2,TATTGTCTTGTATATGCATGTAGACCAAATATGTAA [TGCATGCA_site9],6.42
3,AAGCCTTAAAAGGAAAGTACGTATATATATATATAT [XGTACX_site8559],9.48
4,TACAATAAGGATAAGTGTACATATGTGCATACATAT [XGTACX_site7188],10.6
5,ATATGCACTTTTTGCACACGTATGAATAACAAAATA [CACACA_site1810],11.2
6,GATGATACACAGGTGTTGCACTTAAATGCAGTTCTT [GTGCAC_site9627],8.13
7,TGTGCATAATTTTGTGCACACCACGCTAATAATTTT [CACACA_site2915],11.5
8,ATAAAAAAAAATATTTGTACACATATTTATATATTA [XGTACX_site8147],6.56
9,CATTAATAAAAAAAAAGTACAAAAAATATATATATT [XGTACX_site2091],6.88
10,ATCTTTCATCTACCAAGTACAAATTACTTTTTTTTT [XGTACX_site7001],6.79
11,ATGTTGCACAATGTTACACACACAATATATATCGTT [CACACA_site4833],10.7
12,TAAAGGTGAACAATACGTACATAAGAACTTATGAGG [XGTACX_site4216],6.43
13,TATATATATATATGTACACACATCAATCATATTAAC [CACACA_site1946],9.26
14,TATAAAAATATATGCACACAAATAAAAAATTATATA [CACACA_site3629],9.87
15,AACTATATCATTTATTTTATTTTTTAAATACATTTA [CACACA_negctrl_site183],6.19
16,ACAATGAGGATATATACACACATACATTAAAAAAAT [CACACA_site6955],6.71
17,TAAGTAATAGTTTGTGCACACTCAAGTATATCATAT [CACACA_site4035],11.1
18,TATTTTCATTTGCGCGCACACAATAATAATTTTTGG [CACACA_site3525],8.28
19,AAATAATTAGCTATTTGTACATATATACATATTTAT [XGTACX_site4652],6.37
20,TTTTGTACAAAAATAATGCACACTATATCAAGTTTT [CACACA_site3595],10.4
21,ATACATAAAATTAAAACACACATTTTATTAAATACG [CACACA_site2167],6.44
22,AAATCGTGCACGGACACATGCAGTAGCCGAGAATTA [TGCATGCA_site733],11.1
23,ACATCAAGCAGACACACACACACACCCACCCACCCA [CACACA_site8012],6.5
24,GGTATTTTCACATATAGTACACAAAAATAAAATAAA [XGTACX_site2139],6.68

row,Sequence,gcPBM binding intensity (ln)
1,TAAAATAATTTATGCATACACACATATATATATATA [CACACA_site4021],9.28
2,TATTTTATCATTTGCACACGCACACCCACATAAAAA [CACACA_site354],10.5
3,ATGACTCTCAAGTTTGCACACATTTATATTTTTTAA [CACACA_site2605],10.5
4,CATATAAAAATGTGCACACACACACCCATATATATT [CACACA_site1526],10.5
5,TTTGTGTTGTATTTTTGTACATAAAATAAACTTAAA [XGTACX_site4637],6.65
6,TTGAACCTGATAAATACACACAATATAGATTTTTTT [CACACA_site7091],6.48
7,TTATATTATATATATGTGCACATTTTTAAACTTGGA,10.7
8,ATCTAAATTTTTCCATGTACATATACTTTTATGCAT [XGTACX_site2683],7.08
9,TAATATTTTAATTGTGTGCACATTAATATTATAAAA,10.3
10,AGTATATATTATATATATATATATATATTATATATG [TGCATGCA_negctrl_site99],6.59
11,ATATGCACTCATTGTGCACACGCATATTACGAAAAG [CACACA_site2637],11.6
12,TTATGTCATAAATGCACACATATATAAATACAGATA [CACACA_site4959],10.3
13,ATCATCCAAGATCTTACACACATATTAAATAAATAA [CACACA_site1473],6.66
14,ATAATAAAAAAAAATGCACACATATATATATATATA [CACACA_site8766],9.5
15,TAATATAGAAAATGCATACACACTTTATATATATAT [CACACA_site911],8.61
16,ATGTCTACAGTTTTTGCACACATATAAATAAAAAAA [CACACA_site3600],10.3
17,TATGTATAAATATATGCACACATATATATATTTATA [CACACA_site9150],9.35
18,TGATTCACTATAGTAGTGCATATTATATATATATAT [GTGCAC_site9975],9.23
19,TGTAGTTTGTCCCATGCATGTTCCATTAAAATATAT [TGCATGCA_site854],7.57
20,AGCCATATCTTTTTTGCACACACTACAATAAAACAA [CACACA_site1650],10.1
21,TAAGGGATATGTATATGTACATACAAATATATATAA [XGTACX_site2892],6.63
22,TATAAATATAAATACACACACACATCAATACAGATA [CACACA_site5850],6.87
23,TGTTAAAATTATTTGGTGCACTTGTTTTACCTTATT,9.92
24,TATTTAAAAATATATACACACATTTTATATTATTAT [CACACA_site781],6.32

row,Sequence,gcPBM binding intensity (ln)
1,ATTCTATATATGTGCACACAAAAGATATATATATAT [CACACA_site2124],11.4
2,TTATAATATATATAAAAGAAAAAAAATTATAATATA [CACACA_negctrl_site90],6.53
3,GATAATGAATGATGCACACTAAAAATATTCTACAAC [CACACA_site3622],8.94
4,TTAAATTACTAATGTGCACACATACTAACGTTTAAA [CACACA_site3573],11
5,TTATATATATATAATACACACATAATAATATATTTA [CACACA_site3038],6.67
6,CATGCTACATCTTATTGTACTTATCTAATGTTAGTA [XGTACX_site1863],6.75
7,CGCACTAAAAAACACACACACACACCCATATATATA [CACACA_site4152],7.19
8,TTTCCGTATAATTTTGCACACGAATATAAATTTGAT [CACACA_site137],10.3
9,AGCACATAAATAATTAAACACACATTGTTCTAGACA [CACACA_site8746],6.3
10,TATAATATATTTTAATGTACGTACATCCCGATTAAT [XGTACX_site7651],6.63
11,TTTTTATATAACCTTCTTAATTCTTTTTTTTTTTTT [XGTACX_negctrl_site591],6.16
12,TATATAGATATGATAGTGCATTTTTAGAAAACATAA [GTGCAC_site9962],7.95
13,TTATGTTATATATACACACACAAAAGAAAAAAAAAA [CACACA_site2987],6.48
14,TTATTAGAAAAATGCACACCAAAAAAAAAAAAAAAA [CACACA_site2522],8.93
15,AATTTAATATAATGCACACATAAAAAAAAATTCAAA [CACACA_site2062],10.5
16,ATTTTTTAAAAAGTAACACACACTCTTATAAATAAC [CACACA_site7668],6.7
17,CCCTCCCCATGTTTAGTGCAAAAATATTTGAAATTG [GTGCAC_site9873],10
18,ATTCATTTACCAATGGTGCAATATATTTTTATAATG,10.3
19,AGTACATTATAGAATACACACCTATATATATATATA [CACACA_site4447],9.29
20,ATTTATATAAAGAATGTACACACAGAAATGCACCCA [CACACA_site8715],10.7
21,TTTTTCATATTATACTTTTATATACATATATAAAAA [XGTACX_negctrl_site281],6.49
22,AATGTATTAAAATTACGTACATATGCACATTTTATA [XGTACX_site5046],8.53
23,CTTAAAATATATTTAGTGCATATACTAATATATTAT,8.9
24,AATATAAAAATGCACACACACAAAAAAAAAAAAAAA [CACACA_site6546],9.21

row,Sequence,gcPBM binding intensity (ln)
1,TAATATATTATAAACACATGCACATTAATAATAACT [TGCATGCA_site708],8.38
2,AAGAGAAAAATATGGTTGCACTAAAAATATATATTT,8.26
3,AATTATATTTAGTATATGCACACTTTATGTTTGTTA [CACACA_site2025],9.36
4,ACAAGTATTCCTTTTGCACACCTTTCTGCACCTTAT [CACACA_site3873],11.1
5,TTGTTCTAATATATTGCACACGTAAAAATATAGGTA [CACACA_site8195],10.1
6,TTTTTATTACATAATTAAAAAAAATAATAAAATAAA [XGTACX_negctrl_site249],6.03
7,AAAATTTAATATAATGCACACATAAAAAAAAATTCA [CACACA_site8640],9.79
8,TATGTATTTTTATGCACACATGCGTGGCTTATATAA [CACACA_site387],10.5
9,AATAATATTTATTTTTGTACATATGTGCATTATAAA [XGTACX_site3682],11.2
10,CAAAATATTTTTATAACACACATATATAGAATGTGC [CACACA_site1145],6.34
11,ATAAATATGTAAAAAACATGCAAAAAATTAAAGACA [TGCATGCA_site912],7.22
12,AAATTTTAATTAGACTGTACACATTTTAGAATAATT [XGTACX_site4819],6.17
13,TATACTTGTAAATGCACACATAAGATGCGACTAATG [CACACA_site2118],9.37
14,CTATTTTATATGTGCACACATATACTCAGACAAATA [CACACA_site4761],10.6
15,ATTTATTTATACAAAGTGCAATATTTTGTTAAAGTC [GTGCAC_site9618],8.15
16,TTAAAATTCAAAAAAAAAAATCAGAATATCAGAAAA [CACACA_negctrl_site1361],5.92
17,TTATATAATTTAATAGTGCAATTATATTAATTTTTC,8.66
18,GAAAAAAGGAAATAAAGAAAAAAAAAAATGAAATAT [XGTACX_negctrl_site318],6.22
19,GAGTGAAATATGCAAACACACACGAGAAAAATGTAT [CACACA_site3196],7.15
20,TGTGTGTGTATATGTGTGCACATATAAAATAGAAGA [GTGCAC_site9714],10.5
21,CTTTCTTATTTGAACGCATGCATTTGTACCTTTTAT [TGCATGCA_site671],6.85
22,GAAATAATTTCATATACACACATATACATACATACA [CACACA_site1358],7.13
23,ATTATTAATAATTGTGTGCACAAATATTTATATGCT,10.6
